From PubChem BioAssay (NCATS)
Values without a mark were called inactive. Records with an inconclusive call do not appear. The source made the active and inactive calls. Calls come from the whole dose curve; as a rule, active = well fitted curve in the direction sought with a large enough effect; inconclusive = small, poorly fitted or top-dose-only effect, or another doubt; inactive = no such curve, though single readings can be large; an effect the other way counts as inactive or inconclusive.

Target: Luciferin 4-monooxygenase (Photinus pyralis) (UniProt P08659)
Test: Primary firefly luciferase (FLuc) qHTS assay for identification of artifact compounds. (AID 1845220); note: nearly all actives have a fitted effect of over 60% in size;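 for activity change, negative = inhibition: plate controls were DMSO vehicle for no effect and no enzyme for full effect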
Conditions: purified firefly luciferase, luminescence, 5 min; series mostly up to 54.1 µM; activity change, negative = inhibition: at the top concentration
In short: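 FLuc 10 nM; luciferin 10 uM; ATP 10 uM; Tris-acetate pH 7.6, Mg-acetate 10 mM; 15 min RT preincubation; 5 min reaction; luminescence.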

Point of comparison: `COc1ccc2c(c1)C(=O)N(CCc1ccc(S(=O)(=O)NC(=O)NC3CCCCC3)cc1)C(=O)C2(C)C`, “activity change, negative = inhibition” value -11.4%. Against it:
- OCC(O)CN1CCN(c2ccccc2)CC1 (stereo not given) — higher, 3.42%
- O=C1Nc2ccc(Cl)cc2[C@@](C#CC2CC2)(C(F)(F)F)O1 — higher, -3%
- CC(C)(O)c1ccccc1CC[C@@H](SCC1(CC(=O)O)CC1)c1cccc(/C=C/c2ccc3ccc(Cl)cc3n2)c1 — lower, -23.1%
- Nc1ccc(S(=O)(=O)Nc2nccs2)cc1 — higher, -3.39%
- CCN(CC)C(=O)Nc1ccc(OCC(O)CNC(C)(C)C)c(C(C)=O)c1 (stereo not given) — higher, 1.81%
- O=C(CCCN1CCN(c2ccccn2)CC1)c1ccc(F)cc1 — higher, 1.68%
- C[C@@H]1C[C@H]2[C@@H]3C[C@H](F)C4=CC(=O)C=C[C@]4(C)[C@@]3(F)[C@@H](O)C[C@]2(C)[C@@]1(O)C(=O)CO — higher, -2.45%
- CCCCc1ncc(/C=C(\Cc2cccs2)C(=O)O)n1Cc1ccc(C(=O)O)cc1 — higher, -5.38%

In the case of `CCN(CC)CCNC(=O)c1cc(Cl)c(N)cc1OC`, the outcome is reported as “inactive”.
For `CC(C(O)c1ccc(O)cc1)N1CCC(Cc2ccccc2)CC1` (stereo not given), the outcome was “inactive [at 25.7 µM]”.
In the case of `CCN(CC)CCCC(C)Nc1c2ccc(Cl)cc2nc2ccc(OC)cc12` (stereo not given), the outcome is reported as “inactive [at 25.7 µM]”.
With `O=c1[nH]cnc2c1ncn2[C@@H]1O[C@H](CO)[C@@H](O)[C@H]1O` the outcome was “inactive”.
In the case of `CC(C)(C(=O)O)c1ccc(C(O)CCCN2CCC(C(O)(c3ccccc3)c3ccccc3)CC2)cc1` (stereo not given), the outcome is reported as “inactive”.
In the case of `CN1CCC[C@@H]1Cc1c[nH]c2ccc(CCS(=O)(=O)c3ccccc3)cc12`, the outcome is reported as “inactive”.
For `CCCCOc1cc(C(=O)OCCN(CC)CC)ccc1N`, the outcome was “inactive”.
For `COc1ccc(Cl)cc1C(=O)NCCc1ccc(S(=O)(=O)NC(=O)NC2CCCCC2)cc1`, the outcome was “inactive”.
In the case of `CN1CCOC(c2ccccc2)c2ccccc2C1` (stereo not given), the outcome is reported as “inactive”.
In the case of `Cc1cc(N)c2ccccc2[n+]1CCCCCCCCCC[n+]1c(C)cc(N)c2ccccc21`, the outcome is reported as “inactive”.
In the case of `CC(C)c1c(C(=O)Nc2ccccc2)c(-c2ccccc2)c(-c2ccc(F)cc2)n1CC[C@@H](O)C[C@@H](O)CC(=O)O`, the outcome is reported as “inactive [at 25.7 µM]”.
For `CCOc1ccc2ccccc2c1C(=O)N[C@@H]1C(=O)N2[C@@H]1SC(C)(C)[C@@H]2C(=O)O`, the outcome was “inactive”.

`C[C@@H]1CN(c2c(F)c(F)c3c(=O)c(C(=O)O)cn(C4CC4)c3c2F)C[C@H](C)N1` gave an activity change, negative = inhibition of 2.25% [at 11.6 µM].

System: not listed separately
Test: Primary fluorescence-based thiol-reactive (MSTI) qHTS assay for identification of artifact compounds. (AID 1845221);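 note: thiol-reactive compounds lower the probe fluorescence signal; nearly all actives have a fitted effect of over 65% in size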
Conditions: MSTI thiol-reactivity probe, 1 h; series mostly up to 53.8 µM; activity change, negative = thiol reactive: at the top concentration
In short: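 Reactivity toward the thiol probe MSTI (4 uM) is scored by fluorescence at Ex/Em 525/598 nm after 1 h at room temperature. Acetyl-MSTI and MSTI define the activity scale.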

Point of comparison: `CCN(CC)C(=O)Nc1ccc(OCC(O)CNC(C)(C)C)c(C(C)=O)c1` (stereo not given), “activity change, negative = thiol reactive” value -1.29%. Against it:
- OCC(O)CN1CCN(c2ccccc2)CC1 (stereo not given) — higher, -0.603%
- CCN(CC)CCNC(=O)c1cc(Cl)c(N)cc1OC — lower, -11.4%
- O=c1[nH]cnc2c1ncn2[C@@H]1O[C@H](CO)[C@@H](O)[C@H]1O — lower, -7.79%
- CC(C)(C(=O)O)c1ccc(C(O)CCCN2CCC(C(O)(c3ccccc3)c3ccccc3)CC2)cc1 (stereo not given) — higher, 69.1%
- O=C1Nc2ccc(Cl)cc2[C@@](C#CC2CC2)(C(F)(F)F)O1 — higher, 16.2%
- CN1CCC[C@@H]1Cc1c[nH]c2ccc(CCS(=O)(=O)c3ccccc3)cc12 — higher, 17.2%
- CCCCOc1cc(C(=O)OCCN(CC)CC)ccc1N — lower, -3.9%
- COc1ccc(Cl)cc1C(=O)NCCc1ccc(S(=O)(=O)NC(=O)NC2CCCCC2)cc1 — higher, 155%
- COc1ccc2c(c1)C(=O)N(CCc1ccc(S(=O)(=O)NC(=O)NC3CCCCC3)cc1)C(=O)C2(C)C — higher, 141%
- CN1CCOC(c2ccccc2)c2ccccc2C1 (stereo not given) — lower, -9.37%
- CC(C)(O)c1ccccc1CC[C@@H](SCC1(CC(=O)O)CC1)c1cccc(/C=C/c2ccc3ccc(Cl)cc3n2)c1 — higher, 795%
- Nc1ccc(S(=O)(=O)Nc2nccs2)cc1 — higher, -0.09%
- O=C(CCCN1CCN(c2ccccn2)CC1)c1ccc(F)cc1 — higher, 19.7%
- Cc1cc(N)c2ccccc2[n+]1CCCCCCCCCC[n+]1c(C)cc(N)c2ccccc21 — higher, 1.59%
- C[C@@H]1C[C@H]2[C@@H]3C[C@H](F)C4=CC(=O)C=C[C@]4(C)[C@@]3(F)[C@@H](O)C[C@]2(C)[C@@]1(O)C(=O)CO — higher, 51.7%
- CCCCc1ncc(/C=C(\Cc2cccs2)C(=O)O)n1Cc1ccc(C(=O)O)cc1 — lower, -14.7%
- CCOc1ccc2ccccc2c1C(=O)N[C@@H]1C(=O)N2[C@@H]1SC(C)(C)[C@@H]2C(=O)O — higher, 78.5%

Point of comparison: `CCN(CC)CCCC(C)Nc1c2ccc(Cl)cc2nc2ccc(OC)cc12` (stereo not given), “activity change, negative = thiol reactive” value -11.3% [at 25.6 µM]. Against it:
- CC(C(O)c1ccc(O)cc1)N1CCC(Cc2ccccc2)CC1 (stereo not given) — higher, 46.5% [at 25.6 µM]
- CC(C)c1c(C(=O)Nc2ccccc2)c(-c2ccccc2)c(-c2ccc(F)cc2)n1CC[C@@H](O)C[C@@H](O)CC(=O)O — higher, 179% [at 25.6 µM]

Work on `C[C@@H]1CN(c2c(F)c(F)c3c(=O)c(C(=O)O)cn(C4CC4)c3c2F)C[C@H](C)N1` yielded an activity change, negative = thiol reactive of -0.316% [at 11.5 µM].

System: Nanoluciferase (engineered Oplophorus gracilirostris luciferase)
Test: Primary Nanoluciferase (NLuc) qHTS assay for identification of artifact compounds. (AID 1845222);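 note: NLuc secreted into diluted conditioned medium of S16 cells; 0% = DMSO and -100% = no enzyme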
Conditions: NLuc-conditioned medium, Nano-Glo luminescence, 5 min; series mostly up to 54.1 µM; activity, negative = inhibition: at the top concentration
In short: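 NLuc from S16 cell medium (1:55) plus test compounds, 15 min, room temperature. Luminescence after Nano-Glo (1:100) addition, 5 min.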

Point of comparison: `COc1ccc2c(c1)C(=O)N(CCc1ccc(S(=O)(=O)NC(=O)NC3CCCCC3)cc1)C(=O)C2(C)C`, “activity, negative = inhibition” value -21.2%. Against it:
- OCC(O)CN1CCN(c2ccccc2)CC1 (stereo not given) — higher, 2.42%
- CCN(CC)CCNC(=O)c1cc(Cl)c(N)cc1OC — higher, 3.25%
- O=c1[nH]cnc2c1ncn2[C@@H]1O[C@H](CO)[C@@H](O)[C@H]1O — higher, 2.7%
- CC(C)(C(=O)O)c1ccc(C(O)CCCN2CCC(C(O)(c3ccccc3)c3ccccc3)CC2)cc1 (stereo not given) — higher, 2.92%
- O=C1Nc2ccc(Cl)cc2[C@@](C#CC2CC2)(C(F)(F)F)O1 — higher, -9.12%
- CN1CCC[C@@H]1Cc1c[nH]c2ccc(CCS(=O)(=O)c3ccccc3)cc12 — higher, -2.24%
- CCCCOc1cc(C(=O)OCCN(CC)CC)ccc1N — higher, -1.64%
- CN1CCOC(c2ccccc2)c2ccccc2C1 (stereo not given) — higher, 0%
- CC(C)(O)c1ccccc1CC[C@@H](SCC1(CC(=O)O)CC1)c1cccc(/C=C/c2ccc3ccc(Cl)cc3n2)c1 — higher, 1.48%
- Nc1ccc(S(=O)(=O)Nc2nccs2)cc1 — higher, -2.14%
- CCN(CC)C(=O)Nc1ccc(OCC(O)CNC(C)(C)C)c(C(C)=O)c1 (stereo not given) — higher, -1.59%
- O=C(CCCN1CCN(c2ccccn2)CC1)c1ccc(F)cc1 — higher, 0%
- Cc1cc(N)c2ccccc2[n+]1CCCCCCCCCC[n+]1c(C)cc(N)c2ccccc21 — higher, 0%
- C[C@@H]1C[C@H]2[C@@H]3C[C@H](F)C4=CC(=O)C=C[C@]4(C)[C@@]3(F)[C@@H](O)C[C@]2(C)[C@@]1(O)C(=O)CO — higher, -4.34%
- CCCCc1ncc(/C=C(\Cc2cccs2)C(=O)O)n1Cc1ccc(C(=O)O)cc1 — higher, -2.58%
- CCOc1ccc2ccccc2c1C(=O)N[C@@H]1C(=O)N2[C@@H]1SC(C)(C)[C@@H]2C(=O)O — higher, -0.466%

Point of comparison: `CC(C(O)c1ccc(O)cc1)N1CCC(Cc2ccccc2)CC1` (stereo not given), “activity, negative = inhibition” value 1.37% [at 25.7 µM]. Against it:
- CCN(CC)CCCC(C)Nc1c2ccc(Cl)cc2nc2ccc(OC)cc12 (stereo not given) — lower, -1.81% [at 25.7 µM]
- CC(C)c1c(C(=O)Nc2ccccc2)c(-c2ccccc2)c(-c2ccc(F)cc2)n1CC[C@@H](O)C[C@@H](O)CC(=O)O — lower, -0.668% [at 25.7 µM]

For `C[C@@H]1CN(c2c(F)c(F)c3c(=O)c(C(=O)O)cn(C4CC4)c3c2F)C[C@H](C)N1`, the activity, negative = inhibition was 4.03% [at 11.6 µM].
